# Assay results published in PubChem BioAssay (Tox21).
# A number with no mark means an inactive call. Records with an inconclusive call do not appear. Entries that show only a call come without a potency. The source made the active and inactive calls. Unless noted, calls come from the whole dose curve.
# Tests used:
# [1] = Nuclear factor erythroid 2-related factor 2/antioxidant responsive element (Nrf2/ARE) small molecule agonists: qHTS cell viability counter screen in human keratinocytes (AID 1919968; active = well fitted curve in the direction sought with a large enough effect in the repeat runs; an effect the other way counts as inactive or inconclusive; note: nearly all actives have a fitted effect of over 55% in size)
# In short: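 Cells of the KeratinoSens line were plated at 1,500 per well and left for 5 h before compound transfer from DMSO stocks. After a 23 h incubation (37 C, 5% CO2), CellTiter-Fluor was added. Signal was taken as fluorescence intensity 1 h later.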
# [2] = Nuclear factor erythroid 2-related factor 2/antioxidant responsive element (Nrf2/ARE) small molecule agonists: luciferase reporter gene qHTS assay in human keratinocytes (AID 1919969); note: nearly all actives have a fitted effect of over 35% in size; note: potency is the fitted concentration of half-maximal effect
# [3] = target: Gonadotropin-releasing hormone receptor (Homo sapiens) (UniProt P30968); assay: Human gonadotropin-releasing hormone receptor (GnRHR) small molecule agonists, calcium flux assay in GnRHR-HEK293 cells (AID 1920063); note: nearly all actives have a fitted effect of over 35% in size
# In short: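 Compounds dissolved in DMSO are pin-transferred onto dye-loaded GnRHR-HEK293 cells, which were seeded 18 h before at 37 C/5% CO2. Calcium signal is read as fluorescence intensity at 1 s intervals for 3 min.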
# [4] = target: KiSS-1 receptor (Homo sapiens) (UniProt Q969F8); assay: Human kisspeptin (KISS1R) small molecule agonists, calcium flux assay in KISS1R-HEK293 cells (AID 1920064; active = well fitted curve in the direction sought with a large enough effect in the repeat runs; an effect the other way counts as inactive or inconclusive)
# In short: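 Cell line: HEK293, stable human KISS1R. Dye loading 1 h at 37 C after 18 h culture. Read: kinetic fluorescence, 480/540 nm, 3 min at 1 s intervals.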
# [5] = G protein-coupled receptor (GPCR) small molecule agonists, calcium flux assay: HEK293 wild type cell line counter screen (AID 1920065)
# In short: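 Tox21 10K compounds, 15 concentrations each in triplicate, pin-transferred in DMSO onto dye-loaded cells; kinetic read at 480/540 nm for 3 min, 1 s intervals.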
# [6] = p53 small molecule agonists, cell-based qHTS assay with human liver microsomes (AID 1963577);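 note: p53 response element beta-lactamase reporter cells with liver microsomes plus NADPH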
# In short: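 Metabolically competent format: test substances, human liver microsomes and NADPH (both 0.5 mg/mL final) incubated with p53RE-bla cells 16 h at 37 C. Beta-lactamase reporter signal then quantified by fluorescence.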
# [7] = p53 small molecule agonists, cell-based qHTS assay with rat liver microsomes (AID 1963578)
# In short: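 Each plate received p53RE-bla cells, then compound, then rat liver microsomes and NADPH (both 0.5 mg/mL final). Plates were held 16 h at 37 C, and beta-lactamase activity was detected with LiveBLAzer over 2 h.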
# [8] = p53 small molecule agonists, cell-based qHTS assay with human liver microsomes: qHTS cell viability counter screen (AID 1963579); note: nearly all actives have a fitted effect of over 45% in size
# In short: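 Tox21 library compounds, delivered from DMSO stocks, were tested on p53RE-bla cells together with 0.5 mg/mL human liver microsomes and 0.5 mg/mL NADPH (final) over 16 h at 37 C; CellTiter-Glo luminescence served as the cytotoxicity measure.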
# [9] = p53 small molecule agonists, cell-based qHTS assay with rat liver microsomes: qHTS cell viability counter screen (AID 1963580); note: nearly all actives have a fitted effect of over 45% in size
# In short: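 Cytotoxicity counter screen: intracellular ATP read by CellTiter-Glo luminescence in the p53 reporter wells. HCT-116 p53RE-bla cells were treated for 16 h at 37 C alongside rat liver microsomes and NADPH, each 0.5 mg/mL final.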
# [10] = p53 small molecule agonists, cell-based qHTS assay (AID 1963582; active = well fitted activation curve with a large enough effect in the signal ratio in the repeat runs, not every such curve was filed as active; the % refers to the signal ratio)
# In short: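 16 h compound exposure (37 C) of p53 response element–bla cells, preceded by 5 h recovery at 37 C/5% CO2; read-out via LiveBLAzer B/G FRET substrate, 2 h RT, fluorescence intensity.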
# [11] = target: 5-hydroxytryptamine receptor 2A (Homo sapiens) (UniProt P28223); assay: 5-hydroxytryptamine receptor 2A (HTR2A) small molecule antagonists, cell-based qHTS assay (AID 1963586); note: nearly all actives have a fitted effect of over 45% in size; note: potency is the fitted concentration of half-maximal effect
# In short: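 CHO cells stably expressing human HTR2A were plated for 18 h at 37 C, then loaded with calcium dye for 1 h. Compounds were preincubated 5 min at room temperature before DOI (4 nM solution) was added. Kinetic fluorescence was read for 3 min.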
# [12] = target: 5-hydroxytryptamine receptor 2A (Homo sapiens) (UniProt P28223); assay: 5-hydroxytryptamine receptor 2A (HTR2A) small molecule agonists, cell-based qHTS assay (AID 1963587); note: nearly all actives have a fitted effect of over 30% in size; note: potency is the fitted concentration of half-maximal effect
# In short: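 Kinetic calcium-flux fluorescence (2 min, 1 sec intervals) after compound addition in agonist mode. HTR2A-CHO cells were cultured 18 h, then dye-loaded 1 h at 37 C.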
# [13] = target: Muscarinic acetylcholine receptor M1 (Homo sapiens) (UniProt P11229); assay: Cholinergic receptor muscarinic 1 (CHRM1) small molecule antagonists, cell-based qHTS assay (AID 1963588); note: nearly all actives have a fitted effect of over 40% in size; note: potency is the fitted concentration of half-maximal effect
# In short: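 Compounds were tested at 15 concentrations in three independent runs. Dye-loaded CHRM1-CHO cells were exposed 5 min at room temperature before stimulation by acetylcholine added at 50nM. Intracellular calcium was read kinetically on FDSS for 3 min.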
# [14] = target: Muscarinic acetylcholine receptor M1 (Homo sapiens) (UniProt P11229); assay: Cholinergic receptor muscarinic 1 (CHRM1) small molecule agonists, cell-based qHTS assay (AID 1963589); note: nearly all actives have a fitted effect of over 35% in size
# In short: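 Homogeneous fluorescence calcium flux, agonist mode. Human M1-expressing CHO cells; compound dosed at 15 concentrations, three independent runs; signal sampled every 1 sec.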
# [15] = cAMP Responsive Elements (CRE) small molecule agonists, cell-based qHTS assay (AID 1963590)
# In short: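 HEK 293T cells stably bearing CRE-bla were plated at 2,000 cells per well and rested 18 h. Compounds, positive controls or DMSO were added for 3 h at 37 C. LiveBLAzer B/G substrate was then loaded for 2 h at room temperature.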
# [16] = cAMP Responsive Elements (CRE) small molecule antagonists, cell-based qHTS assay (AID 1963591; active = well fitted inhibition curve with a large enough effect in the signal ratio in the repeat runs, not every such curve was filed as active; the % refers to the signal ratio)
# In short: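 First, CRE-bla HEK293T cells settled 18 h at 37 C. Next, compound and 0.25 uM final NKH477 were applied for 3 h. Last, LiveBLAzer B/G substrate was loaded for 2 h at room temperature.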
# [17] = target: Beta-2 adrenergic receptor (Homo sapiens) (UniProt P07550); assay: Adrenergic beta2 receptor (ADRB2) small molecule antagonists, cell-based qHTS assay (AID 1963592); note: series mostly up to about 92 µM; nearly all actives have a fitted effect of over 50% in size
# In short: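 Assay format: CHO-ADRB2 cells, 18-20hr seeding at 37C/5% CO2, then compound plus 1nM isoproterenol agonist mix for 0.5hr RT. Homogeneous time-resolved fluorescence cAMP detection after 1hr, expressed as 665/615 nm ratio.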
# [18] = target: D(2) dopamine receptor (Homo sapiens) (UniProt P14416); assay: Dopamine D2 receptor (DRD2) small molecule agonists, cell-based qHTS assay (AID 1963594); note: nearly all actives have a fitted effect of over 35% in size
# In short: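 cAMP accumulation in DRD2-HEK293 cells measured by HTRF after 1 h detection; compounds added 10 min before NKH477 (200nM […]) forskolin-analogue stimulation, 30 min at room temperature, with Ro20-1724 present at 0.1 mM final.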
# [19] = target: D(2) dopamine receptor (Homo sapiens) (UniProt P14416); assay: Dopamine D2 receptor (DRD2) small molecule antagonists, cell-based qHTS assay (AID 1963595; active = well fitted inhibition curve with a large enough effect in the signal ratio in the repeat runs, with a control signal flat; the % refers to the signal ratio; note: potency is the fitted concentration of half-maximal effect)
# In short: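 HEK293 cells stably expressing DRD2 were preincubated with 0.1 mM Ro20-1724, then with compound for 10 min at room temperature. Cells were stimulated with 200 nM NKH477 plus 12 nM quinpirole for 30 min, and cAMP was read by HTRF.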
# [20] = target: Beta-2 adrenergic receptor (Homo sapiens) (UniProt P07550); assay: Adrenergic beta2 receptor (ADRB2) small molecule agonists, cell-based qHTS assay (AID 1963593);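 note: CHO cells stably overexpressing human ADRB2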
# In short: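 CHO cells stably over-expressing ADRB2 were plated overnight at 37C, then dosed with compounds plus a stimulation mix containing 100uM IBMX and 25uM Ro-20-1724 for 0.5hr at room temperature. cAMP was measured by HTRF competition, 1hr.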
# D(2) dopamine receptor (Homo sapiens), sequence (P14416 whole entry, looked up): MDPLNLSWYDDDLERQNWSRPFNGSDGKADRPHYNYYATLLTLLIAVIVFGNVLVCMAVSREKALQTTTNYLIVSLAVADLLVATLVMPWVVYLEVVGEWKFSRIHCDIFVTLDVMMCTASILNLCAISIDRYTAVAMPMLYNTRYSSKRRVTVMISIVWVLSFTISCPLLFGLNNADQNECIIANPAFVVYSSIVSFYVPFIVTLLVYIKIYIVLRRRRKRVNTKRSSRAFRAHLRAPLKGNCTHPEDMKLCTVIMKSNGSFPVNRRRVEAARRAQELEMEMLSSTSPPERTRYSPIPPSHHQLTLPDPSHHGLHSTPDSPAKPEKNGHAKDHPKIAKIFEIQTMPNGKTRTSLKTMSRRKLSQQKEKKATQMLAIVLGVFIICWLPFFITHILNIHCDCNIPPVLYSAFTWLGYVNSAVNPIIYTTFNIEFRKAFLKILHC
# 5-hydroxytryptamine receptor 2A (Homo sapiens), sequence (P28223 whole entry, looked up): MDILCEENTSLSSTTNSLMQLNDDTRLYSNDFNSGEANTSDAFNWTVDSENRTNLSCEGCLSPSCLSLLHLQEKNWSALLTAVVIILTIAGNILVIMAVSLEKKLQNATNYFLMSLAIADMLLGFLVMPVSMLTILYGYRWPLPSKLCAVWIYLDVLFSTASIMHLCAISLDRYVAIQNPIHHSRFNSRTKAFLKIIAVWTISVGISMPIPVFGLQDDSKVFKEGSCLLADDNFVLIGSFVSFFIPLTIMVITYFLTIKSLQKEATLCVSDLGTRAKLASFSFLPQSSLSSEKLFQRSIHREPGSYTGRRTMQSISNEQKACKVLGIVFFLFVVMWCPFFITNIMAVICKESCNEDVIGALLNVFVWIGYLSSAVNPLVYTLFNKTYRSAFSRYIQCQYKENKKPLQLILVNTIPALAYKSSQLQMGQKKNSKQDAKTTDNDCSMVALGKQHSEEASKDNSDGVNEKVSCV
# Muscarinic acetylcholine receptor M1 (Homo sapiens), sequence (P11229 whole entry, looked up): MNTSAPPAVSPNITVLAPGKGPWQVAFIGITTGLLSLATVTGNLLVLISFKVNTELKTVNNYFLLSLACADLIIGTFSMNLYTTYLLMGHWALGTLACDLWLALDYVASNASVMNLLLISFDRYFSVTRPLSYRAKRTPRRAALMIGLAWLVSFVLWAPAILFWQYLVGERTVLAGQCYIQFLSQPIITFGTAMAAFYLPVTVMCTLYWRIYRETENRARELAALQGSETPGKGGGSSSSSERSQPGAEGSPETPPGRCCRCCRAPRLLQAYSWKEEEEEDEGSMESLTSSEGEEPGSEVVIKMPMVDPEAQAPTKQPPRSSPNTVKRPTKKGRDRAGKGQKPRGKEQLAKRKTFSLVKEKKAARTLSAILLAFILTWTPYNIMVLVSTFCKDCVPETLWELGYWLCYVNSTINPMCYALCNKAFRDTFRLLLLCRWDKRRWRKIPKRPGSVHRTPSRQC
# Beta-2 adrenergic receptor (Homo sapiens), sequence (P07550 whole entry, looked up): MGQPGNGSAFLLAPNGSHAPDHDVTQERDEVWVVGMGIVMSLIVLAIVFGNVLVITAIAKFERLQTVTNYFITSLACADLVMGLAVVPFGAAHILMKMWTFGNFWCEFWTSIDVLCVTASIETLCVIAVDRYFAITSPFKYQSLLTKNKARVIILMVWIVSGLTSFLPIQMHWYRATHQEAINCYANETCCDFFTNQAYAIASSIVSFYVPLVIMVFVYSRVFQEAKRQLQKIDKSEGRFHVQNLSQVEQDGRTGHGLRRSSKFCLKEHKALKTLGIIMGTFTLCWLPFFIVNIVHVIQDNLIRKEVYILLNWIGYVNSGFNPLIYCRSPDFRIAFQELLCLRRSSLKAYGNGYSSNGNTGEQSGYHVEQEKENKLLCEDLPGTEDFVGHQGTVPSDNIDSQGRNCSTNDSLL
# Gonadotropin-releasing hormone receptor (Homo sapiens), sequence (P30968 whole entry, looked up): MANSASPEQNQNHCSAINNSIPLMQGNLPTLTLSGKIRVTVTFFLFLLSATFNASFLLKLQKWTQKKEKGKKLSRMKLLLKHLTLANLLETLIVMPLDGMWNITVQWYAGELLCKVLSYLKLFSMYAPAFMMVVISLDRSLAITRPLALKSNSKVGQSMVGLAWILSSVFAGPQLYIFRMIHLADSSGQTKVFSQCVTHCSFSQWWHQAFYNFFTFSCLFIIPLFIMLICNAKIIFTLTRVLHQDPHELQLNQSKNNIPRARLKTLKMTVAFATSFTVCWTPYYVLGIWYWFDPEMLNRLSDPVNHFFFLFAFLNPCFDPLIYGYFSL
# KiSS-1 receptor (Homo sapiens), sequence (Q969F8 whole entry, looked up): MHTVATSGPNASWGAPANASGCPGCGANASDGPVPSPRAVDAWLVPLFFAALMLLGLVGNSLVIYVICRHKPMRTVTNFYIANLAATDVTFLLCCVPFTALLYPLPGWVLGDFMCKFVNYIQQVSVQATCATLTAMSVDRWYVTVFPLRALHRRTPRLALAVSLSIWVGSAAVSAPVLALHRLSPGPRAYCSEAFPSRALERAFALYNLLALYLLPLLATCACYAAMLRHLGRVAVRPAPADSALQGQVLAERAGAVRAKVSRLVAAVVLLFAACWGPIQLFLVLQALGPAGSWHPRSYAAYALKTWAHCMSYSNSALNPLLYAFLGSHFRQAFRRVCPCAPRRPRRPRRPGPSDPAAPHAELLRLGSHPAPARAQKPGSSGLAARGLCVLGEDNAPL
SMILES,Potency [1],Potency [2],Potency [3],outcome [4],outcome [5],Potency [6],Potency [7],Potency [8],Potency [9],Potency [10],Potency [11],Potency [12],Potency [13],Potency [14],Potency [15],Potency [16],Potency [17],Potency [18],Potency [19],Potency [20]
COCCOCCOCCOC,inactive,inactive,inactive,inactive,inactive,inactive,inactive,inactive,inactive,inactive,inactive,inactive,inactive,inactive,inactive,inactive,inactive,inactive,inactive,
C=CCn1c(=O)n(CC=C)c(=O)n(CC=C)c1=O,inactive,inactive,inactive,inactive,inactive,inactive,inactive,inactive,inactive,inactive,inactive,inactive,inactive,inactive,inactive,,inactive,inactive,inactive,inactive
O=C(O)CCC(=O)C(=O)O,inactive,inactive,inactive,inactive,inactive,inactive,inactive,inactive,inactive,inactive,inactive,inactive,inactive,inactive,inactive,,,inactive,inactive,
C=CC(OCC)OCC,inactive,inactive,inactive,inactive,inactive,inactive,inactive,inactive,inactive,inactive,inactive,inactive,inactive,inactive,,inactive,inactive,inactive,inactive,
COc1ccc(-n2nc(CCC(=O)N(C)O)cc2-c2ccc(Cl)cc2)cc1,inactive,inactive,inactive,inactive,inactive,inactive,inactive,inactive,inactive,inactive,inactive,inactive,,inactive,inactive,inactive,inactive,inactive,inactive,
COc1ccc(C)cc1[N+](=O)[O-],inactive,inactive,inactive,inactive,inactive,inactive,inactive,inactive,inactive,inactive,inactive,inactive,inactive,inactive,inactive,,inactive,inactive,,
COc1ccccc1N1CCN(CCCCNC(=O)c2ccc(-c3ccc(C(C)=O)cc3)cc2)CC1,inactive,inactive,inactive,inactive,inactive,inactive,inactive,inactive,inactive,inactive,326 nM (active),53.5 nM (active),1030 nM (active),inactive,,,,inactive,750 nM (active),
O=C(O)c1cccc(Oc2ccccc2)c1,inactive,inactive,inactive,inactive,inactive,inactive,inactive,inactive,inactive,inactive,inactive,inactive,inactive,inactive,,,inactive,inactive,inactive,inactive
FC(F)(F)C(F)(F)C(F)(F)C(F)(F)CCI,inactive,inactive,inactive,inactive,inactive,inactive,inactive,inactive,inactive,inactive,inactive,inactive,inactive,inactive,inactive,inactive,,inactive,inactive,inactive
Oc1cc2ccccc2cc1O,inactive,inactive,inactive,inactive,inactive,inactive,inactive,inactive,inactive,inactive,inactive,inactive,inactive,inactive,,inactive,inactive,inactive,inactive,inactive
CCOC(=O)NNc1ccc(N(CC)CC(C)O)nn1 (stereo not given),inactive,inactive,inactive,inactive,inactive,inactive,inactive,inactive,inactive,inactive,inactive,inactive,inactive,,inactive,inactive,inactive,inactive,inactive,
CC(C)(O)c1ccccc1,inactive,inactive,inactive,inactive,inactive,inactive,inactive,inactive,inactive,inactive,inactive,inactive,inactive,,inactive,inactive,inactive,inactive,inactive,
CCn1c2ccccc2c2cc([N+](=O)[O-])ccc21,inactive,inactive,inactive,inactive,inactive,inactive,inactive,inactive,inactive,inactive,inactive,inactive,inactive,inactive,,inactive,inactive,inactive,inactive,
Cc1cnc(NS(=O)(=O)c2ccc(N)cc2)nc1,inactive,inactive,inactive,inactive,inactive,inactive,inactive,inactive,inactive,inactive,inactive,inactive,inactive,inactive,inactive,inactive,inactive,,inactive,
COc1ccc(-n2nc(C(F)F)cc2-c2ccc(S(C)=O)cc2)cc1 (stereo not given),inactive,inactive,inactive,inactive,inactive,inactive,inactive,inactive,inactive,inactive,inactive,inactive,inactive,inactive,,,inactive,inactive,inactive,inactive
CC(=O)Nc1ccccc1C,inactive,inactive,inactive,inactive,inactive,inactive,inactive,inactive,inactive,inactive,inactive,inactive,inactive,inactive,inactive,,inactive,inactive,inactive,inactive
CN1CC(=O)N/C1=N/C(=O)Nc1cccc(Cl)c1,inactive,inactive,inactive,inactive,inactive,inactive,inactive,inactive,inactive,inactive,inactive,inactive,inactive,inactive,inactive,,inactive,inactive,inactive,inactive
COc1ccccc1OC(=O)Oc1ccccc1OC,inactive,inactive,inactive,inactive,inactive,inactive,inactive,inactive,inactive,inactive,inactive,inactive,,inactive,inactive,inactive,inactive,inactive,inactive,inactive
CCCCC(CC)COC(=O)COc1ccc(Cl)cc1C (stereo not given),inactive,inactive,inactive,inactive,inactive,inactive,inactive,inactive,inactive,inactive,inactive,inactive,inactive,inactive,,inactive,inactive,inactive,inactive,
N#Cc1ccc(CC(=O)c2cccc(C(F)(F)F)c2)cc1,inactive,inactive,inactive,inactive,inactive,inactive,inactive,inactive,inactive,inactive,inactive,inactive,inactive,inactive,inactive,,inactive,inactive,inactive,
CC(C)(O)CCc1ccccc1,inactive,inactive,inactive,inactive,inactive,inactive,inactive,inactive,inactive,inactive,inactive,inactive,,inactive,inactive,inactive,inactive,inactive,inactive,inactive
Oc1ccc(Nc2ccccc2)cc1,inactive,61100 nM (active),inactive,inactive,inactive,inactive,inactive,inactive,inactive,inactive,inactive,inactive,inactive,inactive,,,,inactive,inactive,
CCCCC(CC)COC(=O)CCCCCCCCC(=O)OCC(CC)CCCC (stereo not given),inactive,inactive,inactive,inactive,inactive,inactive,inactive,inactive,inactive,inactive,inactive,inactive,inactive,,inactive,inactive,inactive,inactive,inactive,inactive
CC1(C)C(=O)N(CO)C(=O)N1CO,inactive,inactive,inactive,inactive,inactive,inactive,inactive,inactive,inactive,inactive,inactive,inactive,inactive,inactive,,inactive,inactive,inactive,inactive,
CN(C)Cc1ccccc1,inactive,inactive,inactive,inactive,inactive,inactive,inactive,inactive,inactive,inactive,inactive,inactive,inactive,inactive,,inactive,inactive,inactive,inactive,inactive
CN(C)c1ccc(CCO)cc1,inactive,27100 nM (active),inactive,inactive,inactive,inactive,inactive,inactive,inactive,inactive,inactive,inactive,inactive,,,inactive,inactive,inactive,inactive,inactive
CSc1cnc(C)cn1,inactive,inactive,inactive,inactive,inactive,inactive,inactive,inactive,inactive,inactive,inactive,inactive,inactive,inactive,inactive,inactive,,inactive,inactive,
C=CCSSCCC,inactive,inactive,inactive,inactive,inactive,inactive,inactive,inactive,inactive,inactive,inactive,inactive,,inactive,inactive,inactive,inactive,inactive,inactive,inactive
C[C@H]1C[C@H]2[C@@H]3CCC4=CC(=O)C=C[C@]4(C)[C@H]3C(=O)C[C@]2(C)[C@@]1(O)C(=O)CO,inactive,inactive,inactive,inactive,inactive,inactive,inactive,inactive,inactive,inactive,inactive,inactive,,inactive,inactive,inactive,inactive,inactive,inactive,
O=C1OC(=O)C2C3C=CC(C3)C12 (stereo not given),inactive,inactive,inactive,inactive,inactive,inactive,inactive,inactive,inactive,inactive,inactive,inactive,inactive,,inactive,inactive,inactive,,inactive,inactive
